Test results as given in PubChem BioAssay AID720511 (Broad Institute, 2013).
In all, about 350,000 compounds went through this assay and about 1,300 (0.37%) were called active.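 The calls were made as follows: active = mean added fluorescence quench of at least 8% versus neutral control, with both replicates also reaching 8%; inconclusive = only one of the mean or replicate conditions met; inactive = mean below 8% and not both replicates reaching 8%.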 Only a selection was taken, and actives are over-represented in it overall.

Assay: F508del CFTR correction, initial screen, CFBE line, single point (AID 720511);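 also: cells transiently co-express mutant CFTR-F508del with the halide-sensitive YFP; corrector assay measuring rescue of mutant channel to the surface after 24 h compound exposure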
Details: CFBE cells, YFP halide quenching, at 7.58 µM, hits give high values, % fluorescence drop versus neutral controls, stimulated with forskolin plus potentiator P3

Activity (quench increase), active:
COc1ccc(OC)c(/C(C)=N\NC(=O)c2cc3cc(Cl)ccc3n2C)c1 14.1%
Oc1cccc(/C=N/Nc2ccc(Cl)nn2)c1O 13.3%
CCOc1ccc(-c2cc(C(=O)N/N=C/c3ccc(O)cc3)c3ccccc3n2)cc1 12.2%
Cc1ccc(C(=O)OCC(=O)NCc2cc(C)c(O)c(C)c2)cc1S(=O)(=O)N1CCCCC1 9.62%
Cc1cc(Nc2ccc(Br)cc2)nc2ccccc12 10.3%
Cc1nc(/N=C(\N)NC(=O)NC2CCCCC2)nc2ccccc12 12.3%
CCNC(=O)C1CCCN(C(=O)c2cc(F)ccc2C)CC1 (configuration not stated) 10%
CC(C)(C)c1cc(C(=O)NN)n(Cc2ccc(Cl)cc2Cl)n1 8.63%
COc1cc(OC)cc(C(=O)N[C@H](C(=O)Nc2nc3ccccc3[nH]2)C(C)C)c1 13.5%
Cc1cccc(N(C)C(=O)c2cc3c(=O)[nH]c4ccc(C)cc4c3s2)c1 15.5%
CCOC(=O)c1c(NC(=O)CN2C(=O)NC3(CCC(C)CC3)C2=O)sc(C)c1CC (configuration not stated) 8.23%
CCOC(=O)N1CCN(S(=O)(=O)c2ccc3c(c2)C(C)C(=O)N3)CC1 (configuration not stated) 8.05%
COc1ccc(-c2c(C)cc3oc(=O)cc(-c4ccccc4)c3c2C)cc1OC 9.4%
NS(=O)(=O)c1cc(Cl)c(Cl)c(S(N)(=O)=O)c1 9.04%

Activity (quench increase), inactive:
C[C@H](CO)N1C[C@H](C)[C@H](CN(C)C(=O)c2cccnc2)Oc2ncc(C3=CCCC3)cc2C1=O -0.608%
CO[C@H]1CN(C)C(=O)c2cc(NC(C)=O)ccc2OC[C@H](C)N(C(=O)C2CC2)C[C@H]1C 4.09%
COc1ccc(NC(=O)N(C)C[C@H]2Oc3cc(C#CCN(C)C)ccc3S(=O)(=O)N([C@@H](C)CO)C[C@@H]2C)cc1 -0.575%
Cc1ccc(S(=O)(=O)N[C@@H]2CC[C@H](CCn3cc(-c4cccc(F)c4)nn3)O[C@@H]2CO)cc1 -2.65%
COc1ccc(NC(=O)C/C(C)=N/NC(=O)c2cnccn2)cc1Cl 0.245%
C[C@H]1CCCCO[C@@H](CN(C)Cc2ccccc2)[C@@H](C)CN([C@@H](C)CO)C(=O)c2cc(NC(=O)CCCN(C)C)ccc2O1 -1.18%
Cc1cc(-c2ccc(C)c(S(=O)(=O)NCCCN(Cc3ccccc3)C(C)C)c2)on1 0.63%
COc1ccccc1-n1ccnc1SCC(=O)NC(C)(C)C 0.912%
COCC#Cc1ccc([C@@H]2[C@@H](CO)N3CCCCN(C(=O)NC4CCCC4)C[C@H]23)cc1 -0.841%
Cc1ccccc1-c1ccc2c(c1)O[C@H](CN(C)C)[C@@H](C)CN([C@H](C)CO)S2(=O)=O 0.748%
COc1cc(C(=O)NCc2cc3cc(Cl)ccc3n2C)cc(OC)c1OC 2.35%
C[C@H]1CN([C@@H](C)CO)S(=O)(=O)c2ccc(C3=CCCCC3)cc2O[C@@H]1CN(C)Cc1ccccc1 -0.755%
NS(=O)(=O)c1ccc(CNC(=O)c2cnccn2)cc1 3.51%
COc1ccc(/C=C2\N=C3CCCN3C2=O)cc1 -1.7%
CCOC(=O)N1CCN(S(=O)(=O)c2ccc(Br)cc2)CC1 -1.86%
COCC(=O)N(C)C[C@@H]1Oc2ncc(C#C[C@H](C)O)cc2C(=O)N([C@@H](C)CO)C[C@@H]1C 1.42%
Cc1cccc(CNS(=O)(=O)c2ccc(-c3cnc(C4CC4)o3)cc2)c1 2.12%
CC(=O)N(C)C[C@H]1Oc2ncc(-c3cccc(F)c3)cc2C(=O)N([C@@H](C)CO)C[C@H]1C -3.71%
CCS(=O)(=O)N1CC2(CN(C(=O)c3ccc(F)cc3)[C@H](CO)c3c2c2ccc(OC)cc2n3C)C1 2.9%
Cc1ccc(S(=O)(=O)Nc2ccc3c(c2)C(=O)N([C@@H](C)CO)C[C@@H](C)[C@H](CN(C)Cc2ccncc2)O3)cc1 -0.494%
C[C@@H]1CCCCO[C@H](CN(C)Cc2ccc(Cl)c(Cl)c2)[C@@H](C)CN([C@@H](C)CO)C(=O)c2cc(NC(=O)Nc3ccccc3)ccc2O1 0.025%
Cc1ccc(C(=O)OCC(=O)N2CC(C)CC(C)C2)cc1S(=O)(=O)N1CCCCC1 (configuration not stated) 0.347%
COc1ccc(CNC(=O)COC(=O)c2ccc(C)c(S(=O)(=O)N3CCOCC3)c2)cc1OC -3.23%
Cc1cc(C)c(C#N)c(Nc2cccc(Br)c2)n1 -5.44%
C[C@H]1CN([C@@H](C)CO)C(=O)c2ccccc2-c2ccccc2CO[C@@H]1CN(C)C(=O)CCN(C)C -0.09%
O=C(Nc1ccc(F)cc1)N[C@H]1CC[C@H](CCn2cc(C3(O)CCCC3)nn2)O[C@@H]1CO 0.048%
CC(C)c1cc(C(=O)NC2CCCCCC2)c2ccccc2n1 0.503%
O=C(NNC(=O)C(O)c1ccccc1)NC1CCCCC1 (configuration not stated) -1.37%
CNC[C@H]1OCCCC[C@@H](C)Oc2ccc(NC(=O)Cc3ccccc3)cc2C(=O)N([C@H](C)CO)C[C@@H]1C -0.325%
CCCNC(=O)N(C)C[C@@H]1Oc2ncc(-c3cccc(C#N)c3)cc2C(=O)N([C@@H](C)CO)C[C@@H]1C 0.957%
O=C(c1cnccn1)N1CC[C@@H]2[C@H](CO)Nc3ccc(-c4cccc(F)c4)cc3[C@@H]21 2.08%
CCNC(=O)C1CCCN(C(=O)c2ccc(OC)cc2OC)CC1 (configuration not stated) -1.31%
CCOC(=O)C1CCCN(C(=O)c2ccc(C)c(F)c2)CC1 (configuration not stated) 0.23%
CCCNC(=O)N1[C@H](CO)[C@@H]2c3ccccc3N(C(=O)C3CCOCC3)C[C@@H]21 2.24%
COc1ccc(NC(=O)N(C)C[C@@H]2OCCCC[C@@H](C)Oc3ccc(NS(=O)(=O)c4cn(C)cn4)cc3C(=O)N([C@@H](C)CO)C[C@H]2C)cc1 0.433%
Cn1cc(C(=O)c2ccc(Cl)cc2Cl)cc1C(=O)NN -2.38%
CC(C)(C)NC(=O)NC(=O)COC(=O)Cc1ccc(Cl)cc1Cl 1.27%
C[C@H]1CN([C@@H](C)CO)C(=O)c2cc(C#CC(C)(C)O)cnc2O[C@H]1CN(C)C(=O)CC1CC1 0.266%
C[C@@H]1CCCCO[C@@H](CN(C)Cc2ccncc2)[C@H](C)CN([C@@H](C)CO)C(=O)c2cc(N(C)C)ccc2O1 -0.227%
COC(=O)COc1cccc2c(=O)n(CC(=O)NCCc3ccc(OC)c(OC)c3)ccc12 -1.22%
COc1ccc(NC(=O)C2(C)Cc3c(-c4cccc(NC(C)=O)c4)ccnc3O2)cc1OC (configuration not stated) -0.498%
Cc1ccccc1-c1ccc([C@H]2[C@H]3CN(S(=O)(=O)c4ccc(F)cc4)CCCCN3[C@H]2CO)cc1 -0.288%
COc1ccc(S(=O)(=O)Nc2ccc3c(c2)C(=O)N([C@@H](C)CO)C[C@@H](C)[C@H](CN(C)C(=O)Nc2ccc(C(F)(F)F)cc2)OCCCC[C@@H](C)O3)cc1 -1.09%
CCCN1[C@H](C(=O)N2CCCCC2)[C@@H](CO)[C@@H]2Cn3c(ccc(-c4ccccc4F)c3=O)[C@@H]21 1.6%
CN(C)CCN1CCN(c2cc(-c3cccc(Cl)c3)nc3ccnn23)CC1 -1.38%
O=C1c2ccccc2C(=O)N1CCC#Cc1ccc2cc(C3(O)CCCCC3)oc(=O)c2c1 4.94%
Cc1noc(C)c1NC(=O)Nc1ccc2c(c1)CC(=O)N([C@@H](C)CO)C[C@H](C)[C@@H](CN(C)CC1CCCCC1)O2 0.161%
COc1ccc2c3c(n(C)c2c1)[C@@H](CO)N(Cc1ccncc1)CC31CN(C(=O)Nc2cccc(F)c2)C1 -1.9%
Cc1ccc2[nH]c(=O)c(CC(=O)O)c(-c3ccccc3)c2c1 -4.85%
COc1ccc(NC(=O)N(C)C[C@H]2OCCCC[C@@H](C)Oc3ccc(NS(=O)(=O)c4ccc(F)cc4)cc3C(=O)N([C@H](C)CO)C[C@H]2C)cc1 3.43%
COc1ccc(NC(=O)N(C)C[C@H]2OCCCC[C@H](C)Oc3ccc(NC(=O)NC4CCCCC4)cc3C(=O)N([C@@H](C)CO)C[C@@H]2C)cc1 -0.706%
CCCNC(=O)[C@@H]1[C@@H](CO)[C@@H]2Cn3c(ccc(C4=CCCCC4)c3=O)[C@H]1N2CCC 0.001%
CC(C)NC(=O)N(C)C[C@H]1Oc2ccc(NC(=O)Cn3cnnn3)cc2CC(=O)N([C@H](C)CO)C[C@H]1C -1.17%
CC(C)NC(=O)Nc1ccc2c(c1)C(=O)N([C@H](C)CO)C[C@H](C)[C@H](CN(C)C(=O)CCC(F)(F)F)OCCCC[C@H](C)O2 0.243%
CCCC(=O)Nc1ccc2c(c1)OC[C@H](C)N(S(=O)(=O)c1cn(C)cn1)C[C@@H](C)[C@H](OC)CN(C)C2=O -4.43%
O=C(C[C@H]1C=C[C@@H](NC(=O)NC2CCCCC2)[C@@H](CO)O1)NCc1ccc(Cl)cc1 0.0755%
COc1ccc2c3c([nH]c2c1)[C@H](CO)N(C(=O)c1ccccc1)CC31CN(C(=O)Nc2cccc(F)c2)C1 0.989%
C[C@@H]1CN([C@@H](C)CO)C(=O)c2cc(NS(C)(=O)=O)ccc2O[C@@H]1CN(C)C 0.661%
